Data on four molecules can be found in PubChem BioAssay AID1740 (National Center for Advancing Translational Sciences (NCATS), 2009).

Each structure is given as a SMILES string. Inconclusive results are not listed. Entries that show only a call come without a potency. Calls of active or inactive are those of the source. Calls follow the shape of the dose curve; as a rule, active = well fitted activation curve with a large enough effect; inconclusive = small, poorly fitted or top-dose-only effect; inactive = no such curve, though single readings can be large or run the other way.

The experiment is described as follows: Confirmation Concentration-Response Assay for Enhancers of SMN2 Splice Variant Expression. As to conditions: HEK293 SMN2-exon7-luciferase splicing reporter, luminescence, 30-36 h; series mostly up to 22.7 µM. The text has this: NIH Chemical Genomics Center [NCGC] NIH Molecular Libraries Probe Production centers Network [MLPCN] MLPCN Grant: R03 MH084179-01 Assay Submitter (PI): Elliot Androphy NCGC Assay Overview: Spinal muscular atrophy (SMA) is caused by insufficient levels of the survival motor neuron protein SMN. The SMN locus on chromosome 5q13 contains two inverted copies of SMN called SMN1 and SMN2 which are 99% identical at the amino acid level. SMN1 is a fully functional protein and SMN2 skips exon 7 90% of the time. Skipping of exon 7 produces non-functional protein product. 10% of the SMN2 protein includes exon 7 and is fully functional. In the SMA disease state, mutations in the SMN1 locus are the cause of the disease state. Because only 10% of SMN2 is of the fully functional form, it is not sufficient to overcome the deficiency produced by the loss of the SMN1 product. A therapy that either increase the amount of SMN2 product made or to increase the inclusion of exon 7 has been proposed for the treatment of SMA. We have designed an assay to identify small molecules that can increase the amount of functional SMN2 product by appending a luciferase reporter gene after the native SMN2 gene, such that inclusion of exon 7 in the expressed product places the luciferase sequence in frame, thus generating functional luciferase enzyme.
NCGC Assay Protocol Summary: This screen utilizes a luciferase reporter gene assay, combining the promoter with the major portion of the native SMN2 cDNA (exons 1 -7, intron 8 , exon 8 fused to luciferase) stably expressed in HEK293 cells. Compounds that increase luciferase signal presumably enhance expression of the functional SMN2 splice variant. Passaging media contained DMEM w/ glutamax (+phenol red) 10% FCS, 1x pen/strep, 200 ug/ml hygro, 1x sodium pyruvate. Assay media contained DMEM w/ glutamax (-phenol red) 10% FCS, 1x pen strep, 1x pyruvate Sequence, Parameter, Value, Description (1) Cells, 5 uL, 2000 cells/well, 1536 TC treated White solid bottom plate (2) Time, 10-12 hours, 37C 5% CO2 (3) Compound, 23 nl, MLSMR Library (4) Control Compound, 23 nL, Sodium butyrate st 4.5mM (final) conc (5) Time, 30-36 hours, 37C 5% CO2 (6) Reagent, 3 ul, One Glo (TM) from Promega (7) Time, 5-15 minutes, Room temp (8) Detector, Viewlux: luminescent read, 60 second integration, high speed 2x binning Keywords: Spinal muscular atrophy, SMA, SMN2, high throughput screening, MLSMR, MLPCN, NIH Roadmap, qHTS and NCGC
For the molecule `C[C@@H]1O[C@@H](O[C@H]2C[C@@H](O)[C@]3(CO)[C@H]4[C@H](O)C[C@]5(C)[C@@H](C6COC(=O)C6)CC[C@]5(O)[C@@H]4CC[C@]3(O)C2)[C@H](O)[C@H](O)[C@H]1O` (some centres undefined), the Potency entry was “inactive”. Take `COc1ccc(CNC(=O)c2ccc(C(C)C)cc2)cc1`: the Potency was 5.01 µM (active). Take `O=C(C1CCN(c2nc3ccc(Br)cc3s2)CC1)N1CCC2(CC1)OCCO2`: the Potency entry is “inactive”. The entry for `CCc1ccc2nc(N3CCC(C(=O)N4CCC5(CC4)OCCO5)CC3)sc2c1` is “inactive”.
